Our source for the Potency values is PubChem BioAssay (Tox21).

Some compounds were tested as several samples or in several runs, with calls that do not always agree. Activity calls are given as the source filed them. Entries that show only a call come without a potency. Calls come from the whole dose curve; as a rule, active = well fitted cell-killing curve with a large enough effect in the repeat runs; inconclusive = weak or mixed curves, or effect the other way; inactive = flat fitted curve, though single readings scatter.
Potency is the fitted concentration of half-maximal effect.

This test in a line: qHTS assay to identify small molecule HDAC inhibitors - cell viability counter screen (AID 1259365). Note: nearly all actives have a fitted effect of over 50% in size. Particulars: HCT-116 viability, CellTiter-Glo ATP luminescence, 2 h; series mostly up to 92.4 µM. The source says:
U.S. Tox21 Program National Center for Advancing Translational Sciences [NCATS] NIH Chemical Genomics Center [NCGC] U.S. Environmental Protection Agency [EPA] National Institutes of Environmental Health Sciences [NIEHS] National Toxicology Program [NTP] U.S. Food and Drug Administration [FDA] Tox21 Assay Overview: Histone deacetylases (HDACs) are a group of epigenetic enzymes that regulate gene expression by histone deacetylation. HDACs are capable of introducing epigenetic modifications and such aberrations contribute to the onset and progression of several human diseases, thus making HDACs a popular therapeutic target. For identifying endogenous class I/II HDAC inhibitors a homogenous, luminogenic HDAC I/II cell based assay was used to measure the relative activity of class I and II HDACs from cells. Wild type HCT-116 cells were used to screen Tox21 compound libraries for identifying class I/II HDAC inhibitors.
Tox21 Assay Protocol Summary: HCT-116 cells were dispensed at 1,500 per well in 5uL of culture medium into white solid bottom 1536-well plates (Greiner Bio-One, Monroe, NC) using a Multidrop Combi (Thermo Scientific, Waltham, MA) dispenser. The assay plates were incubated at 37 C and 5% CO2 for an overnight, and then 23nL of compounds dissolved in DMSO and positive control were transferred using a Pintool station (Wako, San Diego, CA). The assay plates were incubated at 37C and 5% CO2 for 2hr. After compound treatment, 4uL of CellTiter-Glo reagent (Promega Corporation, Madison, WI) was added to each well of the assay plates using Flying Reagent Dispenser (FRD, Aurora Discovery, San Diego, CA) and incubated the assay plates at room temperature for 30min. The luminescence signal was quantified using a ViewLux plate reader (Perkin Elmer, Shelton, CT).
As to `CN(C)CCOC(c1ccccc1)c1ccccc1`, the Potency result is “inactive”.

As for `Cc1c(C(=O)O)c(O)cc2c1C(=O)c1c(O)c([C@@H]3O[C@H](CO)[C@@H](O)[C@H](O)[C@H]3O)c(O)c(O)c1C2=O`, the Potency is 27.3 µM (active) and inactive.

As for `COc1ccc(CN(CCN(C)C)c2ccccn2)cc1`, the Potency entry was “inactive”.

Take `CC(O)(P(=O)(O)O)P(=O)(O)O`: the Potency entry was “inactive”.

Take `F[B-](F)(F)F`: the Potency entry was “inactive”.

As for `C=C1CC[C@H](O)C/C1=C\C=C1/CCC[C@]2(C)[C@@H]([C@H](C)CCCC(C)C)CC[C@@H]12`, the Potency entry is “inactive”.

Turning to `CC/C(=C(\c1ccccc1)c1ccc(OCCN(C)C)cc1)c1ccccc1`, the Potency result is “inactive”.

For `NC(=O)n1c(O)c(C(=O)c2cccs2)c2cc(Cl)ccc21`, the Potency result is “inactive”.

For the molecule `CCCCC(CC)C(=O)O` (stereo not given), the Potency entry was “inactive”.

`Cc1cc(=O)oc2cc(O)ccc12`: the Potency result was “inactive”.

As for `CC(=O)CC(c1ccccc1)c1c(O)c2ccccc2oc1=O` (stereo not given), the Potency result is “inactive”.

Take `Oc1ccccc1`: the Potency result is “inactive”.

Regarding `Cn1c(=O)c2c(ncn2C)n(C)c1=O`, the Potency entry is “inactive”.

Take `NS(=O)(=O)O`: the Potency entry is “inactive”.

Consider `COc1ccc(C(Cl)=C(c2ccc(OC)cc2)c2ccc(OC)cc2)cc1`, for which the Potency result is “inactive”.

For `COc1ccc2c(c1)c(CC(=O)O)c(C)n2C(=O)c1ccc(Cl)cc1`, the Potency result is “inactive”.

For the molecule `CCCc1cc(=O)[nH]c(=S)[nH]1`, the Potency entry was “inactive”.

Consider `CC(C)NCC(O)c1ccc(O)c(O)c1` (stereo not given), for which the Potency entry is “inactive”.

For the molecule `Cc1ncc([N+](=O)[O-])n1CCO`, the Potency entry is “inactive”.

As for `CCCCOC(=O)c1ccc(O)cc1`, the Potency entry is “inactive”.

As to `CCCC[P+](CCCC)(CCCC)CCCC`, the Potency result is “inactive”.

With `CN1CCC[C@H]1c1cccnc1`, the Potency result was “inactive”.

As to `C/C=C/C=C/C(=O)O`, the Potency result is “inactive”.

Regarding `COc1cccc(O)c1O`, the Potency entry was “inactive”.

`CCCCCCCCCCCCCCCC[N+](C)(C)Cc1ccccc1`: the Potency entry was “inactive”.

As to `CCCCCCCCCCCC[N+](C)(C)Cc1ccccc1`, the Potency entry was “inactive”.

As to `O=C(O)c1ccccc1`, the Potency result is “inactive”.

As to `CCc1nc(N)nc(N)c1-c1ccc(Cl)cc1`, the Potency result is “inactive”.

On to `O=C1OC2(c3ccccc31)c1cc(Br)c(O)c(Br)c1Oc1c2cc(Br)c(O)c1Br`, for which the Potency result was “inactive”.

With `O=c1[nH]cc(F)c(=O)[nH]1`, the Potency entry was “inactive”.

For the molecule `CN(C)C(=S)SC(=S)N(C)C`, the Potency entry is “inactive”.

Turning to `Cc1cc(C)nc(NS(=O)(=O)c2ccc(N)cc2)n1`, the Potency entry is “inactive”.

Turning to `Cc1cn([C@H]2C=C[C@@H](CO)O2)c(=O)[nH]c1=O`, the Potency result was “inactive”.

As for `COc1ccc(OC(F)(F)F)cc1CN[C@H]1CCCN[C@H]1c1ccccc1`, the Potency entry was “inactive”.

As for `Cc1ccc(S(=O)(=O)O)cc1`, the Potency entry was “inactive”.

For `Nc1c2c(nc3ccccc13)CCCC2`, the Potency result is “inactive”.

With `NC(CO)(CO)CO`, the Potency entry was “inactive”.

Consider `CC(=O)Nc1c(I)c(NC(C)=O)c(I)c(C(=O)O)c1I`, for which the Potency entry was “inactive”.

As for `CCOc1ccc(NC(C)=O)cc1`, the Potency entry is “inactive”.

`O=C1c2c(O)cccc2Cc2cccc(O)c21`: the Potency result is “inactive”.
